Experimental findings from PubChem BioAssay (NCI) are described below.

Compounds without any hit were thinned out: in the full panel of roughly 83,000, 20% have a hit.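 For each line, cells grew in 96-well plates with the test compound present at a single concentration for 48 hours.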 Values without a mark were called inactive. The source made the active and inactive calls. How the source made its calls: active means growth percent below 10; inactive means the rest.

Assay in all cases: NCI-60 one-dose screen, 48 h (100 = growth as untreated, 0 = no growth, -100 = all killed)
What all share (conditions): 10 µM unless noted

The subject of assay [1] is HCT-15 colon.
The subject of assay [2] is HT29 colon.
Assay [3] has as its system SNB-75 CNS.
Assay [4] relates to SNB-19 CNS.
Assay [5] has as its system U251 CNS.
In assay [6] the test system is PC-3 prostate.
The test system of assay [7] is SK-MEL-5 melanoma.
The test system of assay [8] is UACC-62 melanoma.
Assay [9] concerns LOX IMVI melanoma.
The test system of assay [10] is SK-MEL-28 melanoma.

For `CCOc1ccc(-n2c(-c3cc(OC)c(OC)c(OC)c3)nnc2-c2ccc(OC)cc2N)cc1`, the growth in assay [1] was 64.9%; in assay [2] it was 52.7%; in assay [3], 76.3%; in [4], 75.5%; in assay [5], 65.6%; in assay [6] it was 63.3%. Further, the growth is 66% in assay [7], 66.7% in [8] and 80.3% in assay [9].

As to `CN(C)CCNc1nc2ccccc2c2c(=O)c3ccccc3sc12`, the growth in assay [1] is 8.83% (active); in assay [2] it was -0.107% (active); in assay [3], 30.6%; in assay [4], 47.6%; in assay [5], 17.8%; in assay [6], 21%. Moreover, the growth was -83.1% (active) in assay [7], -33% (active) in assay [8] and -91.6% (active) in assay [9].

`O=[N+]([O-])c1cccc(C(c2ccccc2)c2ccccc2)c1`: the growth is 95.3% in assay [1]; 79.8% in assay [2]; 86.4% in assay [3]; 97.3% in assay [4]; 90.9% in assay [5]; 70.4% in assay [6]. Moreover, the values for the growth in assay [7], in [8] and in assay [9] were 101%, 86.7% and 87.3%, respectively.

As to `Nc1nccc2c1ccn2-c1ccc(NC(=O)c2ccc(N3CCOCC3)c(C(F)(F)F)c2)cc1`, the growth in assay [1] is 14.1%; in assay [2] it was -39.7% (active); in assay [3], 25.7%; in [4] it was 0.546% (active); in assay [5] it was 12%; in [6] it was 10.4%. Besides, the growth in assay [7] is -89.6% (active); in [8], 6.43% (active); in [9], -45.3% (active).

In the case of `O=C1C(Cl)=C(Nc2cccc3cc4ccccc4nc23)C(=O)c2ccccc21`, the growth was 41.4% in [1]; 4.99% (active) in assay [2]; 71.9% in assay [3]; 44.6% in assay [4]; 41.8% in assay [5]; 42% in [6]. The growth in assay [7] was 69.5%; in assay [8] it was 70.1%; in [9] it was 33.9%.

Regarding `O=C(CSc1nnc(-c2ccccc2)o1)Nc1ccc(C(=O)/C=C/c2ccccc2)cc1`, the growth was 25.8% in assay [1]; 32.4% in assay [2]; 33.5% in assay [3]; 64.9% in [4]; 44.1% in assay [5]; 77% in assay [6]. Besides, the growth in [7] was 78.9%; in assay [8] it was 82.3%; in assay [9] it was 24.4%.

In the case of `c1ccc([Se]CCCN2CCN(CCC[Se]c3ccccc3)CC2)cc1`, the growth in [1] was 90.9%; in [2], 96.3%; in assay [3] it was 100%; in assay [4] it was 119%; in [5], 101%; in assay [6], 102%. Also, the results for the growth in [7], in assay [8] and in [9] were 101%, 92.3% and 91.6%, respectively.

`CCCCOc1c(N)cccc1C(=O)OCCN(CC)CC`: the growth in assay [1] was 109%; in assay [2] it was 85.8%; in assay [3], 102%; in assay [4], 99.9%; in [5], 96.5%; in assay [6] it was 86.8%. Moreover, the results for the growth in assay [7], in assay [8] and in assay [9] were 105%, 95.2% and 102%, respectively.

In the case of `C#C[C@@]1(O)[C@@H](CO)O[C@@H](n2cc(C(F)(F)F)c3c(N)ncnc32)[C@@H]1O`, the growth is 3.11% (active) in assay [1]; 0.254% (active) in assay [2]; -54.8% (active) in [3]; 10.7% in assay [4]; 6.37% (active) in assay [5]; 14% in assay [6]. Also, the values for the growth in assay [7], in assay [8] and in [9] were -65.5% (active), -1.29% (active) and -23.6% (active), respectively.

With `CCCC(C)(C)COC(=O)c1cccc(N)c1`, the growth in assay [1] was 113%; in [2], 78.5%; in assay [3] it was 94.5%; in assay [4], 106%; in assay [5] it was 89.1%; in assay [6], 78.1%. Besides, the growth in assay [7] was 102%; in assay [8], 96.6%; in [9], 101%.

Take `CCCCCCCC(=O)SCC/C=C/[C@@H]1CC(=O)NCc2nc(cs2)C2=N[C@@](C)(CS2)C(=O)N[C@@H](C(C)C)C(=O)N1`: the growth was 61% in [1]; -22.4% (active) in assay [2]; 35.8% in [3]; 20.8% in [4]; -33.5% (active) in assay [5]; 19.6% in assay [6]. Further, the values for the growth in [7], in [8] and in [9] were -21.3% (active), -25% (active) and -91.8% (active), respectively.

Turning to `COc1cc(C(=O)N2CCN(C(=O)c3cc(OC)c(OCc4ccccc4)cc3N)CC2)c(N)cc1OCc1ccccc1`, the growth in assay [1] was 130%; in [2], 116%; in assay [3] it was 108%; in assay [4] it was 108%; in [5], 115%; in assay [6] it was 106%. Besides, the growth in assay [7] is 71.4%; in [8] it was 114%; in assay [9], 108%.

Turning to `Cc1c(NC(=O)c2sc3nc4c(cc3c2N)CN(Cc2ccccc2)CC4)cccc1C(F)(F)F`, the growth in [1] was 29.3%; in assay [2] it was 12.2%; in assay [3], 45.8%; in assay [4], 50.5%; in assay [5] it was 38.2%; in assay [6] it was 56%. In addition, the growth was 41.9% in [7], 37.2% in assay [8], 42.3% in assay [9] and 74% in assay [10].

Turning to `N#Cc1c(N)nc(Cl)c(C#N)c1C(=O)c1ccccc1`, the growth in assay [1] was 18.4%; in [2], 18.3%; in assay [3], 50%; in assay [4], 31.2%; in assay [5] it was 30.1%; in assay [6], 37.5%. The results for the growth in assay [7], in assay [8] and in [9] were 23.1%, 36.3% and 12%, respectively.

Turning to `O=c1c2ccccc2sc2c(NCCN3CCOCC3)nc3ccccc3c12`, the growth in assay [1] was 27.1%; in assay [2], 8.68% (active); in [3] it was 42.8%; in [4], 79.3%; in [5] it was 42.3%; in assay [6] it was 43.2%. For the same compound, the growth is 54.8% in assay [7], 33.3% in [8] and 5.67% (active) in assay [9].
